Activity calls are given as the source filed them.
Tests used:
[1] = system: Wnt5a (protein binding on small-molecule microarray); test: small molecules binding Wnt5a protein – biophysical, small-molecule microarray, 635/667 nm fluorescence, primary screen (AID 1142); settings: 635 nm fluorescence, higher = more signal;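 further: fluorescence read at 667 nm with signal to noise per printed feature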
[2] = ATP-based viability of Huh7 replicon cells – cell-based, CellTiter-Glo luminescence, basal, 48 h, cytotoxicity control for HCV replication inhibitor project, primary screen (AID 1143); settings: higher = more signal, called active from +8 up or from −8 down;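 further: Huh7 hepatoma cells carrying a hepatitis C replication reporter with no stimulus; test concentration not given here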
[3] = basal CRE-LacZ reporter activity in PC12 – cell-based, unstimulated, primary screen (AID 1145); settings: no forskolin, luminescence, 4.5 h, higher = more signal, called active from +8 up or from −8 down
[4] = forskolin-driven CRE-LacZ activity in PC12 – cell-based, CRE-LacZ reporter, forskolin-stimulated, primary screen (AID 1146); settings: luminescence, 4.5 h, higher = more signal, called active from +8 up or from −8 down;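 further: PC12 cells with 6xCRE LacZ reporter stimulated by forskolin 10 µM; beta-galactosidase reporter signal reflecting CREB driven transcription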
[5] = molecular target: Streptavidin (Streptomyces avidinii) (UniProt P22629); test: compounds binding control protein streptavidin – biophysical, small-molecule microarray, 635/667 nm fluorescence, artefact control for SMM compound annotation, primary screen (AID 1147); settings: higher = more signal;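 further: signal reflects streptavidin binding to arrayed compounds as a control protein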
[6] = probe aInhba binding on compound microarray – biochemical, small-molecule microarray, 635/667 nm fluorescence, primary screen (AID 1148); settings: higher = more signal;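 further: score merges 667nm spot fluorescence with signal-to-noise for antibody binding to printed compounds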
[7] = molecular target: Torsin-1A (Homo sapiens) (UniProt O14656); test: TOR1A wild-type binding on microarray – cell lysate, small-molecule microarray, lysate, 635/667 nm, primary screen (AID 1149); settings: COS7 hTOR1A-WT lysate, 635 nm fluorescence, higher = more signal
[8] = molecular target: Torsin-1A (Homo sapiens) (UniProt O14656); test: torsin A mutant lysate binding on microarrays – cell lysate, small-molecule microarray, COS7 lysate, 635/667 nm fluorescence, primary screen (AID 1150); settings: COS7 hTOR1A mutant lysate, 635 nm fluorescence, higher = more signal;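 further: score pools 667 nm emission and signal to noise measuring lysate protein binding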
[9] = system: Sonic hedgehog protein (Shh); test: Sonic hedgehog microarray binding compounds – biochemical, small-molecule microarray, 635/667 nm fluorescence, primary screen (AID 1151); settings: 635 nm fluorescence, higher = more signal;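 further: Shh protein binding to compounds spotted on small-molecule microarray slides; score combines spot fluorescence intensity with signal-to-noise across triplicate slides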
[10] = optical density shifts of acrAB sulA E. coli – strain DRC41, OD650, 48 h, E. coli filamentation inducer project, primary screen (AID 1152); settings: higher = more signal, called active from +8 up or from −8 down;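 further: E. coli MC1000 strain DRC41 lacking acrAB efflux pump and sulA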
[11] = probe aLefty1 binding on compound microarray – biochemical, small-molecule microarray, 635/667 nm fluorescence, primary screen (AID 1153); settings: higher = more signal;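 further: score merges spot fluorescence with signal-to-noise ratio from the scanned slide images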
[12] = plasmodial surface anion channel blockers, osmotic lysis – cell-based, P. falciparum Indochina, OD700, 1 h, primary screen (AID 1154); settings: P. falciparum Indochina infected RBC osmotic lysis, higher = more signal, called active from +8 up or from −8 down
[13] = plasmodial surface anion channel blockers, osmotic lysis – cell-based, P. falciparum Indochina, OD700, 2 h, primary screen (AID 1155);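 further: lysis reports solute entry through the parasite surface anion channel PSAC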; settings: P. falciparum Indochina infected erythrocytes, higher = more signal, called active from +8 up or from −8 down
[14] = changes in parasitized red cell lysis, either direction – P. falciparum Indochina, OD700, 3 h, PSAC antagonist project, primary screen (AID 1156); settings: P. falciparum-infected erythrocytes, osmotic lysis, higher = more signal, called active from +8 up or from −8 down
[15] = plasmodial surface anion channel blockers, osmotic lysis – cell-based, P. falciparum Indochina, OD700, 18 h, primary screen (AID 1157); settings: P. falciparum Indochina infected erythrocytes, osmotic lysis OD700, 18 h; higher = more signal, called active from +8 up or from −8 down
[16] = S6 kinase pathway phospho-S6 level changes – cell-based, A549, cytoblot, luminescence, serum-stimulated, primary screen (AID 1158); settings: 5 h, higher = more signal;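 further: serum-stimulated A549 lung adenocarcinoma cells; signal is phosphorylated S6 detected by cytoblot immunostaining with HRP secondary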
[17] = molecular target: NADPH oxidase 2 (Homo sapiens) (UniProt P04839); test: compounds shifting NOX2 Amplex Red fluorescence – cell-based, HEK293-NOX2, PMA-stimulated, NOX inhibitor project, primary screen (AID 1159); settings: 45 min, higher = more signal, called active from +8 up or from −8 down; further: test concentration not given here
[18] = molecular target: NADPH oxidase 4 (Homo sapiens) (UniProt Q9NPH5); test: compounds shifting NOX4 Amplex Red fluorescence – cell-based, HEK293-NOX4, tetracycline-induced, NOX inhibitor project, primary screen (AID 1160); settings: HEK293-NOX4, Amplex Red H2O2 fluorescence, 45 min; higher = more signal, called active from +8 up or from −8 down
[19] = molecular target: NADPH oxidase 5 (Homo sapiens) (UniProt Q96PH1); test: compounds shifting NOX5 Amplex Red fluorescence – cell-based, HEK293-NOX5, NOX inhibitor project, primary screen (AID 1161); settings: HEK293-NOX5, ionomycin, 45 min, higher = more signal
[20] = compound effects on lung adenocarcinoma cell viability – A549, calcein-AM fluorescence, 48 h, basal, profiling panel (AID 1162); settings: higher = more signal; further: test concentration not given here

Chain of Streptavidin (Streptomyces avidinii) (P22629 whole entry, looked up): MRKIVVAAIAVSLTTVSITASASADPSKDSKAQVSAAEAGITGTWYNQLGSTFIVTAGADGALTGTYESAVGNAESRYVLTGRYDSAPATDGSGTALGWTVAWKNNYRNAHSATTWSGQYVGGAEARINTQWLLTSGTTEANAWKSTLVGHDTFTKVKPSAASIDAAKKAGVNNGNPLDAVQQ
Chain of Torsin-1A (Homo sapiens) (O14656 whole entry, looked up): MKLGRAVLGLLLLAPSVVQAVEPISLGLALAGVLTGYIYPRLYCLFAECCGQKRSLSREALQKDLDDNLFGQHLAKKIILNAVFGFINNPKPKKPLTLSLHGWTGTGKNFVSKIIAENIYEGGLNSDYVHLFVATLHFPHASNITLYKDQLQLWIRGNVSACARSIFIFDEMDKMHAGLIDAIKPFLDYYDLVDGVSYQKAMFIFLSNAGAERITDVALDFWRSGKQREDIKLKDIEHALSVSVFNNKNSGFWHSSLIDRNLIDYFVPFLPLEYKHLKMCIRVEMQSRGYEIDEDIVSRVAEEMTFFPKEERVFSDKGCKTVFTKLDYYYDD
Chain of NADPH oxidase 5 (Homo sapiens) (Q96PH1 whole entry, looked up): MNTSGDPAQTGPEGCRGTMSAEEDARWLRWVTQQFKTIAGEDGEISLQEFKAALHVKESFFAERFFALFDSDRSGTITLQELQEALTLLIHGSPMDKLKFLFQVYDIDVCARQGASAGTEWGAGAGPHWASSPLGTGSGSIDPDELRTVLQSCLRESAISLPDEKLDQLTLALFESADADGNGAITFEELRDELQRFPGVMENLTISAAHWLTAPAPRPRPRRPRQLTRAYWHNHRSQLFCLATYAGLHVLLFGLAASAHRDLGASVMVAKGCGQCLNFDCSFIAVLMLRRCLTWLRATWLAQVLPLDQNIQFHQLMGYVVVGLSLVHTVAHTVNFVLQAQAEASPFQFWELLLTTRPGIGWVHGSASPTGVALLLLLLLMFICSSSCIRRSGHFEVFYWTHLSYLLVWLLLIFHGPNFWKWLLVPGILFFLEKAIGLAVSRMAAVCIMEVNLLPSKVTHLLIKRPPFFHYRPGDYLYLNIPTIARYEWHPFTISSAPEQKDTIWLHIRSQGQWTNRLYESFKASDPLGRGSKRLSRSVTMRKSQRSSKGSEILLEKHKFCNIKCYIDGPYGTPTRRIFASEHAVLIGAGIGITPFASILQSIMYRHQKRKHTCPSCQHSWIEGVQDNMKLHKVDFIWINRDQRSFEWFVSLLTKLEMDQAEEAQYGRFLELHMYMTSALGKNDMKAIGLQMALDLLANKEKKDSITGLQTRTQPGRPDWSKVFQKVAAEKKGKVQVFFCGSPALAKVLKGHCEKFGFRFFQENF
Chain of NADPH oxidase 4 (Homo sapiens) (Q9NPH5 whole entry, looked up): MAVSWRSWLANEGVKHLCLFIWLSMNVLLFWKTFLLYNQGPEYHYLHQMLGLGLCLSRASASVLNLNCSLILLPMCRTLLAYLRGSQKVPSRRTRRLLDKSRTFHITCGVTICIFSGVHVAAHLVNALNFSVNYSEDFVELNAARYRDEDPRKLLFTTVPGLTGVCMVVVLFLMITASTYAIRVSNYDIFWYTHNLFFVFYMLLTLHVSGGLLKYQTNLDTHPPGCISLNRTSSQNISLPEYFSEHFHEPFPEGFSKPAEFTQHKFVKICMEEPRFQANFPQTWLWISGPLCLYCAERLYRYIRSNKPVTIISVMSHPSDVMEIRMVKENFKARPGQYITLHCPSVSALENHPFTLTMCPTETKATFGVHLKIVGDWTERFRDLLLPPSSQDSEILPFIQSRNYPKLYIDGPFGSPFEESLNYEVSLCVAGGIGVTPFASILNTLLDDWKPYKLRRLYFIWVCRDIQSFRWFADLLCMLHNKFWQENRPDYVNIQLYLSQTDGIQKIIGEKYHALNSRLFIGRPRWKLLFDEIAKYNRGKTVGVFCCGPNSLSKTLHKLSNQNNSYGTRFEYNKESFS
Chain of NADPH oxidase 2 (Homo sapiens) (P04839 whole entry, looked up): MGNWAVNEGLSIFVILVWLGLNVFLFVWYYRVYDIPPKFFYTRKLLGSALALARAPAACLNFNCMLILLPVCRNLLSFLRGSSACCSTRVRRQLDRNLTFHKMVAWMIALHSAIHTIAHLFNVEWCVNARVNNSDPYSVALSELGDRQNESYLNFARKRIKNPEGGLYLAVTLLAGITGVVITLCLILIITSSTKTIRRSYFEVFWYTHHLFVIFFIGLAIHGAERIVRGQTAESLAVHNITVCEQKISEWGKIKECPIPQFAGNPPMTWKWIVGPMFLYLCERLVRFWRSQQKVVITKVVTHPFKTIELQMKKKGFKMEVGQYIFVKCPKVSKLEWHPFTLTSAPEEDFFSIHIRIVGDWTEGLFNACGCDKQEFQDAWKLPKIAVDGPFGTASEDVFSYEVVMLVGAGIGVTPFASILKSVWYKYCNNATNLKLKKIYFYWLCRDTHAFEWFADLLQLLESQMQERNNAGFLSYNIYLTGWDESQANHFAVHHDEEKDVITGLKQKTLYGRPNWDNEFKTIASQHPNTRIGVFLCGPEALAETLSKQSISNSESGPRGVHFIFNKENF

SMILES: Cc1ccc(S[C@]2(C(=O)NC3CC3)CC(=O)N(Cc3ccccc3C(F)(F)F)[C@@H]2c2ccc(CO)cc2I)cc1
- composite z-score [1]: 0.132
- z-score [2]: -2.54 (inactive)
- z-score [3]: -0.114 (inactive)
- z-score [4]: -0.479 (inactive)
- composite z-score [5]: -0.297
- composite z-score [6]: -0.0523
- composite z-score [7]: -0.0139
- composite z-score [8]: 0.231
- composite z-score [9]: 0.385
- z-score [10]: 2.31 (inactive)
- composite z-score [11]: 0.309
- z-score [12]: 5.75 (inactive)
- z-score [13]: -0.15 (inactive)
- z-score [14]: 0.693 (inactive)
- z-score [15]: -1.31 (inactive)
- z-score [16]: 1.8
- z-score [17]: 1.42 (inactive)
- z-score [18]: -2.36 (inactive)
- z-score [19]: 1.21
- z-score [20]: 0.243

SMILES: COCCOC(=O)N1C(=O)[C@@]2(c3ccccc31)[C@H](C(=O)Nc1nc3ccccc3s1)[C@H]1C(=O)O[C@H](c3ccccc3)[C@H](c3ccccc3)N1[C@@H]2c1ccc(O)cc1
- composite z-score [1]: 0.418
- z-score [2]: -3.59 (inactive)
- z-score [3]: -0.199 (inactive)
- z-score [4]: -0.395 (inactive)
- composite z-score [5]: 0.511
- composite z-score [6]: 0.263
- composite z-score [7]: 0.815
- composite z-score [8]: -0.06
- composite z-score [9]: 2.07
- z-score [10]: 2.37 (inactive)
- composite z-score [11]: 0.577
- z-score [12]: 10.9 (active)
- z-score [13]: 5 (inactive)
- z-score [14]: 1.67 (inactive)
- z-score [15]: 2.06 (inactive)
- z-score [16]: 1.92
- z-score [17]: -0.333 (inactive)
- z-score [18]: -0.395 (inactive)
- z-score [19]: 1.28
- z-score [20]: 0.751

SMILES: COCCCN1C(=O)[C@@]2(Cc3ccccc31)c1ccccc1C(=O)N(Cc1ccccc1Cl)[C@H]2c1ccc(CO)cc1
- composite z-score [1]: 0
- z-score [2]: -1.33 (inactive)
- z-score [3]: -0.179 (inactive)
- z-score [4]: -0.415 (inactive)
- composite z-score [5]: -0.733
- composite z-score [6]: -0.108
- composite z-score [7]: -0.471
- composite z-score [8]: 0.0439
- composite z-score [9]: 0.0161
- z-score [10]: 3.46 (inactive)
- composite z-score [11]: 0.0053
- z-score [12]: 0.399 (inactive)
- z-score [13]: -0.277 (inactive)
- z-score [14]: -0.992 (inactive)
- z-score [15]: -0.85 (inactive)
- z-score [16]: 1.34
- z-score [17]: -2.48 (inactive)
- z-score [18]: 0.163 (inactive)
- z-score [19]: 1.65
- z-score [20]: 1.54

SMILES: COCCCNC(=O)[C@@]1(Cc2ccccc2)N=C(c2ccc(OCCCO)cc2)O[C@H]1c1ccccc1N=[N+]=[N-]
- composite z-score [1]: 0.834
- z-score [2]: -4.48 (inactive)
- z-score [3]: 1.74 (inactive)
- z-score [4]: -1.74 (inactive)
- composite z-score [5]: 0.356
- composite z-score [6]: 0.49
- composite z-score [7]: 0.544
- composite z-score [8]: 0.449
- composite z-score [9]: 0.475
- z-score [10]: 1.78 (inactive)
- composite z-score [11]: 0.826
- z-score [12]: 29.6 (active)
- z-score [13]: 27.1 (active)
- z-score [14]: 3.66 (inactive)
- z-score [15]: 1.92 (inactive)
- z-score [16]: 0.98
- z-score [17]: -0.14 (inactive)
- z-score [18]: 0.523 (inactive)
- z-score [19]: -1.57
- z-score [20]: -0.622

SMILES: C=C(C(=O)CC[C@H](OC(C)=O)c1ccc(CO)o1)C(C)C
- composite z-score [1]: 0.0615
- z-score [2]: -4.37 (inactive)
- z-score [3]: 1.09 (inactive)
- z-score [4]: -0.949 (inactive)
- composite z-score [5]: -0.469
- composite z-score [6]: 0.353
- composite z-score [7]: 0.154
- composite z-score [8]: -0.248
- composite z-score [9]: 0.937
- z-score [10]: 1.27 (inactive)
- composite z-score [11]: -0.215
- z-score [12]: 1.55 (inactive)
- z-score [13]: -0.558 (inactive)
- z-score [14]: 0.68 (inactive)
- z-score [15]: -1.83 (inactive)
- z-score [16]: 2.5
- z-score [17]: -0.0262 (inactive)
- z-score [18]: 0.382 (inactive)
- z-score [19]: -0.706
- z-score [20]: -0.708

SMILES: COc1ccc([Si](C)(C)[C@H]2[C@H](CC(=O)N(CCO)Cc3ccccc3)O[C@@]3(C(=O)N(Cc4ccc(N5CCC5=O)cc4)c4ccccc43)[C@@H]2C)cc1
- composite z-score [1]: -0.161
- z-score [2]: -2.68 (inactive)
- z-score [3]: 1.82 (inactive)
- z-score [4]: -0.316 (inactive)
- composite z-score [5]: -0.161
- composite z-score [6]: -0.128
- composite z-score [7]: 0.162
- composite z-score [8]: 0.294
- composite z-score [9]: 0.407
- z-score [10]: 1.33 (inactive)
- composite z-score [11]: -0.188
- z-score [12]: 27.1 (active)
- z-score [13]: 21.7 (active)
- z-score [14]: 0.241 (inactive)
- z-score [15]: 2.17 (inactive)
- z-score [16]: 1.39
- z-score [17]: 0.946 (inactive)
- z-score [18]: 1.25 (inactive)
- z-score [19]: 2.96
- z-score [20]: -0.0126

SMILES: CCCCCN1CC=CC23O[C@@H]4/C=C\CCC(C)OC(=O)C4[C@H]2C(=O)N(CCO)[C@@H]3C1=O (stereo not given in full)
- composite z-score [1]: -0.376
- z-score [2]: -0.989 (inactive)
- z-score [3]: 1.02 (inactive)
- z-score [4]: -1.06 (inactive)
- composite z-score [5]: -0.877
- composite z-score [6]: -0.233
- composite z-score [7]: 0.615
- composite z-score [8]: 0.816
- composite z-score [9]: -0.542
- z-score [10]: 2.08 (inactive)
- composite z-score [11]: -0.147
- z-score [12]: 2.04 (inactive)
- z-score [13]: 0.402 (inactive)
- z-score [14]: 0.944 (inactive)
- z-score [15]: 0.0613 (inactive)
- z-score [16]: 0.0564
- z-score [17]: 1.88 (inactive)
- z-score [18]: -0.354 (inactive)
- z-score [19]: 2.5
- z-score [20]: 0.414

SMILES: O=C(NC1CC1)[C@@H]1c2ccccc2C(=O)N(Cc2ccccc2C(F)(F)F)[C@H]1c1ccc(CO)cc1
- composite z-score [1]: 0.312
- z-score [2]: -0.568 (inactive)
- z-score [3]: -0.0512 (inactive)
- z-score [4]: -1.37 (inactive)
- composite z-score [5]: -0.47
- composite z-score [6]: 0.0439
- composite z-score [7]: 0.504
- composite z-score [8]: 0.723
- composite z-score [9]: 0.732
- z-score [10]: 1.48 (inactive)
- composite z-score [11]: 0.106
- z-score [12]: 2.17 (inactive)
- z-score [13]: 0.721 (inactive)
- z-score [14]: -0.335 (inactive)
- z-score [15]: 0.106 (inactive)
- z-score [16]: 0.152
- z-score [17]: 0.583 (inactive)
- z-score [18]: 0.647 (inactive)
- z-score [19]: 1.26
- z-score [20]: 1.88
